This note sets out measurements from PubChem BioAssay (NCI).

About 83,000 compounds went through this panel and 20% of them were active in at least one assay; those are over-represented in the sample as a whole.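 Percent growth is the endpoint: 0 to 100 indicates growth inhibition (40 means 60% inhibition), 0 means no net growth, and negative values indicate cell death.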 Unmarked numbers belong to inactive results. Active and inactive are the calls of the source. The calls were made as follows: active = growth percent below 10; inactive = the rest.

Among the test systems are SR leukemia; RPMI-8226 leukemia; OVCAR-8 ovarian; OVCAR-5 ovarian; OVCAR-4 ovarian; SK-OV-3 ovarian; IGROV1 ovarian; OVCAR-3 ovarian; HS 578T breast; NCI/ADR-RES ovarian; T-47D breast; MDA-MB-435 melanoma; SW-620 colon; MCF7 breast; HCT-116 colon; KM12 colon; BT-549 breast; HCC-2998 colon.
Common to all, as to assay: NCI-60 one-dose screen, 48 h (100 = growth as untreated, 0 = no growth, -100 = all killed)
What all share (settings): 10 µM unless noted

In the case of `C=CC(C)(O)CC/C=C(\CO)C(=O)OC1C(C)OC(O[C@](C)(C=C)CC/C=C(\CO)C(=O)O[C@H]2C[C@@]3(C(=O)OC4OC(CO)C(O)C(O)C4OC4OC(C)C(OC5OC(CO)C(O)C5O)C(OC5OC(CO)C(O)C(O)C5O)C4O)C(CC2(C)C)C2=CCC4[C@@]5(C)CC[C@H](OC6OC(COC7OC(C)C(O)C(O)C7OC7OCC(O)C(O)C7O)C(O)C(O)C6NC(C)=O)C(C)(C)C5CC[C@@]4(C)[C@]2(C)C[C@H]3O)C(O)C1O` (stereo partly specified), the growth is -26.7% (active) in the assay on SR leukemia; 41.4% with RPMI-8226 leukemia; 10.3% in the assay with OVCAR-8 ovarian; 11.8% in the assay with OVCAR-5 ovarian; -29.2% (active) in the assay with OVCAR-4 ovarian; -79.8% (active) in the assay on SK-OV-3 ovarian. In addition, the growth in the assay on IGROV1 ovarian was -49.2% (active); in the assay with OVCAR-3 ovarian it was -94% (active); with HS 578T breast it was -31.4% (active); in the assay on NCI/ADR-RES ovarian, 17.5%; with T-47D breast it was -54% (active); in the assay with MDA-MB-435 melanoma, -80.5% (active). The growth was -43.2% (active) in the assay with SW-620 colon, -50% (active) with MCF7 breast, 6.13% (active) in the assay with HCT-116 colon and -86.7% (active) in the assay with KM12 colon.
For the compound `CCn1cc(C2=C(c3cn(C)c4ncccc34)C(=O)NC2=O)c2cccnc21`, the growth in the assay with SR leukemia is 59.4%; in the assay with RPMI-8226 leukemia it was 85.2%; with OVCAR-8 ovarian, 82.5%; in the assay with OVCAR-5 ovarian it was 102%; in the assay with OVCAR-4 ovarian, 69.3%; with SK-OV-3 ovarian it was 41.6%. For the same compound, the growth in the assay on IGROV1 ovarian is 64.5%; in the assay with OVCAR-3 ovarian, 64.7%; in the assay on HS 578T breast, 32%; with NCI/ADR-RES ovarian, 78.2%; in the assay on BT-549 breast it was 32.9%; in the assay on MDA-MB-435 melanoma it was 65%. Moreover, the growth was 92.4% with SW-620 colon; 38.3% in the assay with MCF7 breast; 70.9% in the assay with HCT-116 colon; 91.4% in the assay on HCC-2998 colon; 46.7% in the assay with KM12 colon.
Take `COc1ccc(/C=C/C(=O)c2cc3c(N)c(C(=O)Nc4ccccc4C)sc3nc2C)cc1`: the growth with SR leukemia was 15.2%; in the assay on RPMI-8226 leukemia it was -7.33% (active); in the assay on OVCAR-8 ovarian, 6.22% (active); in the assay on OVCAR-5 ovarian, 36.6%; with OVCAR-4 ovarian it was 54%; in the assay with SK-OV-3 ovarian, 21.2%. Moreover, the growth in the assay with IGROV1 ovarian was 30.6%; in the assay on OVCAR-3 ovarian it was 1.23% (active); in the assay on HS 578T breast, 10.4%; in the assay with NCI/ADR-RES ovarian, 7.7% (active); in the assay on T-47D breast, 39.9%; with MDA-MB-435 melanoma, -39.6% (active). Also, the growth in the assay on SW-620 colon is 14.9%; in the assay with MCF7 breast, 9.36% (active); with HCT-116 colon it was 14.7%; in the assay with HCC-2998 colon, 15.4%; in the assay with KM12 colon, 10.6%.
Regarding `CCN(CC)CCCC(C)Nc1ccc2cc(OC)ccc2n1` (stereo unspecified), the growth was 120% in the assay with SR leukemia; 97% in the assay with RPMI-8226 leukemia; 99.8% in the assay on OVCAR-8 ovarian; 109% in the assay on OVCAR-5 ovarian; 62% in the assay with OVCAR-4 ovarian; 113% in the assay on SK-OV-3 ovarian. Further, the growth in the assay with IGROV1 ovarian was 105%; in the assay with OVCAR-3 ovarian, 98.8%; in the assay with HS 578T breast, 99.9%; in the assay on NCI/ADR-RES ovarian, 108%; in the assay with T-47D breast, 103%; in the assay on MDA-MB-435 melanoma, 104%. Besides, the growth with SW-620 colon is 94.4%; in the assay with MCF7 breast it was 84.2%; in the assay with HCT-116 colon it was 102%; in the assay with HCC-2998 colon, 101%; with KM12 colon it was 93.2%.
For the compound `COc1ccc(-c2ccc(=O)oc2C#Cc2cc(OC)c(OC)c(OC)c2)cc1O`, the growth in the assay on SR leukemia is 7.05% (active); in the assay on RPMI-8226 leukemia it was 15.3%; in the assay with OVCAR-8 ovarian, 20%; in the assay on OVCAR-5 ovarian, 46.2%; in the assay with OVCAR-4 ovarian, 58.6%; in the assay on SK-OV-3 ovarian it was 30.7%. Further, the growth in the assay on IGROV1 ovarian is 28.9%; in the assay with OVCAR-3 ovarian, -67.2% (active); in the assay with HS 578T breast, -8.91% (active); in the assay with NCI/ADR-RES ovarian it was 16.4%; with BT-549 breast it was -16.9% (active); in the assay with MDA-MB-435 melanoma, -78% (active). The growth in the assay on SW-620 colon was -30.3% (active); in the assay with MCF7 breast, 3.79% (active); in the assay with HCT-116 colon, -30.4% (active); in the assay on HCC-2998 colon, 221%; in the assay with KM12 colon it was 3.09% (active).
As to `N=C(N)SCc1cccc2c(CSC(=N)N)cccc12`, the growth in the assay with SR leukemia is 92.9%; in the assay with RPMI-8226 leukemia, 107%; in the assay on OVCAR-8 ovarian, 102%; with OVCAR-5 ovarian, 92.4%; in the assay on OVCAR-4 ovarian, 116%; with SK-OV-3 ovarian it was 113%. The growth in the assay on IGROV1 ovarian was 99.2%; with OVCAR-3 ovarian, 102%; in the assay on HS 578T breast it was 100%; in the assay on NCI/ADR-RES ovarian, 105%; in the assay with T-47D breast, 96.2%; with MDA-MB-435 melanoma it was 107%. The growth with SW-620 colon was 103%; in the assay on MCF7 breast, 98.2%; in the assay on HCT-116 colon, 101%; in the assay with HCC-2998 colon, 104%; with KM12 colon, 94.5%.
`c1ccc2cc(Cn3c[n+](Cc4ccc5ccccc5c4)c4ccccc43)ccc2c1`: the growth was -66.7% (active) in the assay on SR leukemia; -53.6% (active) in the assay on RPMI-8226 leukemia; -47.9% (active) in the assay with OVCAR-8 ovarian; 22.3% in the assay with OVCAR-5 ovarian; -14.9% (active) with OVCAR-4 ovarian; -0.377% (active) with SK-OV-3 ovarian. Besides, the growth in the assay with IGROV1 ovarian is -42.4% (active); in the assay on OVCAR-3 ovarian, -50.8% (active); in the assay with HS 578T breast it was 3.56% (active); with NCI/ADR-RES ovarian, 91.2%; in the assay on T-47D breast it was -8.43% (active); in the assay on MDA-MB-435 melanoma, -52.6% (active). Besides, the growth with SW-620 colon is -3% (active); with MCF7 breast, -30.2% (active); in the assay on HCT-116 colon, -90.6% (active); in the assay with HCC-2998 colon, -53.3% (active); in the assay on KM12 colon it was -85.9% (active).
Turning to `Cn1cc(-c2nc(-c3c[nH]c4ccncc34)cs2)c2cc(Br)ccc21`, the growth in the assay on SR leukemia was -23.6% (active); with RPMI-8226 leukemia, -38% (active); with OVCAR-8 ovarian it was -53.2% (active); with OVCAR-5 ovarian, -94.1% (active); with OVCAR-4 ovarian, -71% (active); in the assay on SK-OV-3 ovarian, 40.8%. For the same compound, the growth in the assay on IGROV1 ovarian was -82.8% (active); with OVCAR-3 ovarian it was -92.5% (active); in the assay with HS 578T breast it was -44% (active); with NCI/ADR-RES ovarian, -57.6% (active); in the assay on T-47D breast, -54.1% (active); with MDA-MB-435 melanoma, -81.4% (active). The growth in the assay on MCF7 breast was -72.4% (active); with HCT-116 colon, -89.7% (active); in the assay with HCC-2998 colon it was -68.9% (active); in the assay with KM12 colon, -83.8% (active).
In the case of `CCCCn1sc(=O)n(Cc2ccc(CNC(=O)OCc3ccc4c(Cl)cc(Cl)c(O)c4n3)cc2)c1=O`, the growth in the assay with SR leukemia was 65.6%; in the assay on RPMI-8226 leukemia, 63%; with OVCAR-8 ovarian, 38%; in the assay on OVCAR-5 ovarian it was 98.4%; with OVCAR-4 ovarian, 65.2%; in the assay with SK-OV-3 ovarian, 88.3%. Also, the growth is 57.4% in the assay with IGROV1 ovarian; 66.3% in the assay with OVCAR-3 ovarian; 82.3% in the assay with HS 578T breast; 9.16% (active) with NCI/ADR-RES ovarian; 62.8% in the assay with T-47D breast; 69.6% in the assay on MDA-MB-435 melanoma. The growth is 61% in the assay with SW-620 colon; 63.5% in the assay on MCF7 breast; 46.3% in the assay on HCT-116 colon; 98.7% with HCC-2998 colon; 65.1% with KM12 colon.
